TRPV1 potentiator = enhances activation of the human vanilloid receptor TRPV1 | Q8NER1 | TRPV1-expressing cells, Fluo-8 calcium influx, capsaicin EC20 potentiation | potentiation, % at 8.33 µM | 0.02% of 320,000 active | AID 540277; in the data active = potentiation above about 80%; inconclusive = between about 30% and that limit; also: 0% is about no effect
Target sequence (Q8NER1 whole entry, looked up): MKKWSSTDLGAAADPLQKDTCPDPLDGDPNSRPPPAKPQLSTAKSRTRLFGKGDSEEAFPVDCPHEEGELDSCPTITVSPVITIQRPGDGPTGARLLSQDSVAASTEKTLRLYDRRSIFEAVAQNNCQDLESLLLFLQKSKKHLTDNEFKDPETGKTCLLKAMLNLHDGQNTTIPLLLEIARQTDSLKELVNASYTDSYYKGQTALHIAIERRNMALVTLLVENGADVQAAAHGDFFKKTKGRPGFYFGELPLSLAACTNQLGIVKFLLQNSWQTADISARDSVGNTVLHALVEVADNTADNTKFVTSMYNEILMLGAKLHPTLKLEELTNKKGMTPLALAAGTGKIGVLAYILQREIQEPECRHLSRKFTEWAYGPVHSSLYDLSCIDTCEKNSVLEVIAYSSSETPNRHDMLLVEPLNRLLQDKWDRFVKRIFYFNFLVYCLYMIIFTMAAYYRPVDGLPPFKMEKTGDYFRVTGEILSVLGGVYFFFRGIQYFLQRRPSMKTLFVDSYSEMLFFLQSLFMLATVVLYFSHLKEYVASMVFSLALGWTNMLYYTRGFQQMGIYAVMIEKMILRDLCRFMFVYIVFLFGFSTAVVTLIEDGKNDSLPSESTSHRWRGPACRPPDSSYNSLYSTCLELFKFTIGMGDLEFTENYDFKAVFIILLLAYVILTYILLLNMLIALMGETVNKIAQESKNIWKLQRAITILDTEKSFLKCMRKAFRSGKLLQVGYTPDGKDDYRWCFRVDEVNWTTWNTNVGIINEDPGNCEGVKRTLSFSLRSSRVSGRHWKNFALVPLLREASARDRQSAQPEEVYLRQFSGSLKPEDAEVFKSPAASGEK
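TRPV1-expressing cells were cultured overnight at 35.5C and loaded with Fluo-8 calcium dye for 40 to 90 min at room temperature. After a 10 s baseline, compound was added and calcium influx was read kinetically for 3 min (ex 480/em 520 nm).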
FUS suppressor = FUS proteinopathy suppression in yeast; AID 1347120; 0.24% of 390,000 active; S. cerevisiae FUS-expressing, growth rescue, OD600, 24 h; Potency, µM (highest dose often 76.6 µM), hits mostly activators;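 also: potency is read from the fitted curve at half-maximal effect; plate controls were DMSO vehicle for no effect and reference control for full effect; nearly all actives have a fitted effect of over 55% in size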
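Yeast expressing FUS under galactose induction, OD 0.005 in 2% galactose medium; compounds in a dilution series, 24 h at 30C. Growth rescue by absorbance at 600 nm; CP55940 positive control, DMSO negative.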
TRPV1 agonist = activates the human vanilloid receptor TRPV1; Q8NER1; TRPV1-expressing cells, Fluo-8 calcium influx, agonist mode; activation, % at 8.33 µM; 0.19% of 320,000 active; in the data active = activation above about 80%; inconclusive = between about 30% and that limit; also: 0% is about no effect
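Fluo-8 calcium influx in TRPV1-expressing cells, kinetic read (ex 480/em 520 nm). Compound added and read 3 min for agonist activity, followed by capsaicin at EC20 final and 2 min further read for enhancement.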
ELG1 DNA repair = ELG1-dependent DNA repair inhibition; HEK293T ELG1-luciferase reporter, luminescence, 16 h; DNA damage induced by 5-fluorouridine; Potency, µM (titrated, usually from 46.1 µM), for the others: at the top dose activity change, negative = inhibition, hits mostly inhibitors; 2.3% of 330,000 active; AID 504467; also: potency is read from the fitted curve at half-maximal effect; % is scaled to controls: 0 for no effect and ±100 for the full control effect; nearly all actives have a fitted effect of over 55% in size
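Overnight (16 hr) co-exposure of 2,000 cells/well to 5-fluorouridine and compound at 37 °C preceded detection. Luciferase was quantified via ONE-Glo luminescence; loss of signal denotes inhibition.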
Giardia killer = kills Giardia lamblia; Giardia lamblia trophozoite viability; 0.15% of 340,000 active; AID 540267; activity change, % at 7.66 µM, hits read low; in the data active = activity change below about -80%; inconclusive = between about -30% and that limit;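 also: parasites exposed to compound for two days anaerobically before the ATP read; % is scaled to controls: 0 for no effect and ±100 for the full control effect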
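Compounds were tested on trophozoites seeded at 100 cells/well and held 48 hrs at 37 deg C anaerobically. An ATP-based luminescent kit measured the remaining live cells.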
Active calls of the source: *. Rows were chosen to be rich in hits. Some 2.3% of all compounds tested hit in one or more screens of this group. Unless noted, calls follow the shape of the dose curve; as a rule, active = well fitted curve in the direction sought with a large enough effect; inconclusive = small, poorly fitted or top-dose-only effect, or another doubt; inactive = no such curve, though single readings can be large; an effect the other way counts as inactive or inconclusive.

CCn1cc2nc(SCc3cc(C)ccc3C)n(Cc3ccc(C)cc3)c(=O)c2n1 was read as FUS suppressor inactive.
`O=C(COc1cccc(Cl)c1)Nc1nc(-c2ccc(S(=O)(=O)N3CCOCC3)cc2)cs1` gave TRPV1 potentiator -10, FUS suppressor inactive, TRPV1 agonist 0, ELG1 DNA repair 23µM* and Giardia killer -22.
`CN1/C(=C\C(=O)c2cccc(S(=O)(=O)N3CCCCC3)c2)C(C)(C)c2ccccc21` gave TRPV1 potentiator 17, FUS suppressor inactive, TRPV1 agonist 2, ELG1 DNA repair 18µM* and Giardia killer -10.
Screening C[C@H]1C2CC(OC(=O)Nc3ccc(C#N)cc3)C(C2)[C@H]2CCCCN21 (stereo partly drawn) returned FUS suppressor inactive.
CC(=O)Nc1ccc(NC(=O)C(C)Oc2ccc(Cl)cc2Cl)cc1 (stereo not drawn) was read as TRPV1 potentiator 30, FUS suppressor inactive, TRPV1 agonist 0, ELG1 DNA repair 9% and Giardia killer -28.
COc1cccc(N(C(=O)CCl)C(C(=O)NCCc2ccccc2)c2cccs2)c1 (stereo not drawn) was read as TRPV1 potentiator 11, TRPV1 agonist 9, ELG1 DNA repair 16µM* and Giardia killer -5.
`COc1cc(-c2cc(OC)c3c(C)oc(C)c3c(=O)c2)ccc1OC(=O)c1ccccc1F` gave FUS suppressor inactive.
`Cc1cc(C)cc(N/C(N)=N/c2nc(C)cc(C)n2)c1` gave TRPV1 potentiator -5, TRPV1 agonist 8, ELG1 DNA repair 15µM* and Giardia killer 2.
`COc1ccccc1NC(=O)Nc1nc(CC(=O)N2CCN(c3ccccc3F)CC2)cs1` gave TRPV1 potentiator -3, FUS suppressor 28µM*, TRPV1 agonist 0, ELG1 DNA repair 16µM* and Giardia killer 40.
Screening C[C@H](CO)N1C[C@H](C)[C@@H](CN(C)Cc2ccc(-c3ccccc3)cc2)Oc2c(NC(=O)Nc3ccc4c(c3)OCO4)cccc2C1=O returned FUS suppressor inactive, ELG1 DNA repair 23µM* and Giardia killer 9.
For COc1ccc(-c2nc(CCNC(=O)c3cccs3)cs2)cc1 the results were TRPV1 potentiator -10, FUS suppressor inactive, TRPV1 agonist inconclusive, ELG1 DNA repair 21µM* and Giardia killer 15.
For Cc1cc(NC(=O)CCSc2nc(-c3ccco3)cc(C(F)(F)F)n2)n(-c2ccccc2)n1 the results were TRPV1 potentiator 7, FUS suppressor inactive, TRPV1 agonist 2, ELG1 DNA repair 26µM* and Giardia killer -8.
Cc1ccc2c(c1)[nH]c1c(N3CCN(Cc4ccccc4)CC3)ncnc12 was read as TRPV1 potentiator -1, FUS suppressor inactive, TRPV1 agonist 3, ELG1 DNA repair 18µM* and Giardia killer 5.
For COCCCN=C(c1ccco1)n1c(=S)nc(-c2ccco2)n(CCCOC)c1=S the results were TRPV1 potentiator -10, FUS suppressor 28µM*, TRPV1 agonist 2, ELG1 DNA repair inconclusive and Giardia killer 6.
Screening CC(C)c1ccc(C2c3c(-c4ccccc4O)n[nH]c3C(=O)N2CCc2ccccc2)cc1 (stereo not drawn) returned FUS suppressor inactive.
For O=C1c2cccnc2C(Nc2ccc(Br)cc2)N1Cc1cccs1 (stereo not drawn) the results were TRPV1 potentiator -27, FUS suppressor inactive, TRPV1 agonist 84*, ELG1 DNA repair 9% and Giardia killer 21.
For COc1ccc2c(c1)cc1c(=O)n(CC(=O)NC3CCCCC3)nc(C)n12 the results were FUS suppressor inactive.
`Cc1ccc(N2CCN(C(=O)N3CCCC3)CC2)cc1C` gave TRPV1 potentiator -22, FUS suppressor inactive, TRPV1 agonist 94*, ELG1 DNA repair -17% and Giardia killer 10.
O=C1CC(/C=C/c2ccncc2)=Nc2ccccc2N1 was read as TRPV1 potentiator -5, FUS suppressor inactive, TRPV1 agonist -2, ELG1 DNA repair 18µM* and Giardia killer inconclusive.
Screening COc1ccc(C(=O)C2CCCN(C(=O)COc3ccc(C(C)=O)cc3)C2)cc1F (stereo not drawn) returned TRPV1 potentiator 8, FUS suppressor inactive, TRPV1 agonist 5, ELG1 DNA repair 15µM* and Giardia killer 2.
COc1ccc(-n2nc3cc(C)c(NC(=O)c4ccc(-c5ccc(Cl)cc5)o4)cc3n2)cc1 was read as FUS suppressor inactive.
`CCCCc1c(C)nc2c(-c3ccc(OC)cc3)c(C)[nH]n2c1=O` gave FUS suppressor inactive.
Cc1cccc(-n2cc(CN3CCN(Cc4nccn4C)CC3)c(-c3cccc(F)c3)n2)c1 was read as TRPV1 potentiator -10, FUS suppressor inactive, TRPV1 agonist 1, ELG1 DNA repair 18µM* and Giardia killer 21.
Cn1c(=O)n(C)c2cc([N+](=O)[O-])c(N3CCN(S(=O)(=O)c4ccccc4)CC3)cc21 was read as TRPV1 potentiator 0, TRPV1 agonist 0, ELG1 DNA repair 12µM* and Giardia killer 8.
`O=C(NCCCc1ccccc1)C1CCN(c2nnc(-n3cccc3)s2)CC1` gave TRPV1 potentiator -10, FUS suppressor inactive, TRPV1 agonist 13, ELG1 DNA repair -7% and Giardia killer -3.
COc1ccc(CNC(=O)c2nc(Cn3nc(C)c(Br)c3C)no2)cc1OC was read as FUS suppressor inactive.
For COc1ccc(OC)c(/C=C/C(=O)N2CCN(S(=O)(=O)c3cc(C)ccc3C)CC2)c1 the results were TRPV1 potentiator 1, FUS suppressor 32µM*, TRPV1 agonist -3, ELG1 DNA repair inconclusive and Giardia killer 7.
O=C(Nc1ccc(S(=O)(=O)N2CCOCC2)cc1)c1ccc(Cl)cc1 was read as TRPV1 potentiator -9, FUS suppressor inactive, TRPV1 agonist inconclusive, ELG1 DNA repair inconclusive and Giardia killer 16.
For O=c1c2ccccc2nc(/C=C/c2ccc(O)cc2)n1CCc1ccccc1 the results were TRPV1 potentiator -22, FUS suppressor inactive, TRPV1 agonist inconclusive, ELG1 DNA repair 23µM* and Giardia killer 10.
`COc1ccc(C(C)=O)cc1CSc1nnc(Nc2ccccc2)s1` gave TRPV1 potentiator -8, FUS suppressor inactive, TRPV1 agonist 12, ELG1 DNA repair 15µM* and Giardia killer 3.
CCc1nc2c(OCCC3CCCCC3)cccn2c1N(C)C(=O)c1ccc(OC)cc1 was read as FUS suppressor 22µM*.
O=C(C1CCCN(c2ncnc3c2nc2n3CCCCC2)C1)N1CCN(c2ccccc2)CC1 (stereo not drawn) was read as TRPV1 potentiator -22, FUS suppressor inactive, TRPV1 agonist 20, ELG1 DNA repair inconclusive and Giardia killer 3.

Bioassay records (PubChem BioAssay)
